NADH coupling: inhibitors of enzymes used to reach an NAD/NADH endpoint; 0.02% of 65,000 active; AID 774; IC50, µM (top dose mostly 10 µM), without a hit: at the top dose inhibition; coupled PK/LDH NADH assays, four targets;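 active = single-dose screening hits from any of four coupled enzyme assays that gave an IC50 when retested across doses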;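 note: the DPM-DC format reads NADH fluorescence rather than 340 nm absorbance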
MK inhibit: inhibitors of Streptococcus pneumoniae mevalonate kinase; 0.48% of 65,000 active; AID 555; purified MK, PK/LDH-coupled NADH absorbance 340 nm; inhibition, % at 10 µM;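 active = ranked among the strongest by inhibition in the single 10 µM screen, a fixed top-ranked set picked for dose follow-up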
DPM-DC inhibit: blocks S. pneumoniae diphosphomevalonate decarboxylase; 0.49% of 65,000 active; purified DPM-DC, PK/LDH coupled NADH fluorescence; AID 556; calls only at 10 µM;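 active = the 320 compounds with the highest percent inhibition in the single-dose primary screen, excluding strongly autofluorescent ones, cut at about 32% in these data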;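 note: kinetic rate of NADH fluorescence loss reporting ADP formed by the decarboxylase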
Autofluor 339: intrinsic fluorescence of library compounds, ex339/em460 – biochemical, MLSMR library, data from DPM-DC assay, artefact control, profiling panel; compound autofluorescence, ex339/em460 nm, NADH buffer; active compounds read high; 1 = no-compound wells, NADH background; fluorescence fold increase at 10 µM; 5.5% of 65,000 active;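 active = at 10 µM, mean starting fluorescence two-fold or more over control wells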;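 note: signal is the first read of a kinetic run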
PMK inhibit: inhibitors of Streptococcus pneumoniae phosphomevalonate kinase | purified PMK, PK/LDH-coupled NADH absorbance 340 nm | 0.49% of 65,000 active | AID 539 | inhibition, % at 10 µM;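 active = top-ranked compounds by inhibition in the single 10 µM screen, taking a fixed number of the strongest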;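 note: 0% = full reaction with DMSO carrier and 100% = background rate without enzyme reaction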
Abs 340nm: compound absorbs light at 340 nm; compound absorbance at 340 nm, fold over control; fold change at 10 µM; 65,000 tested, under 10 active;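 active = at 10 µM dose, initial 340 nm absorbance at least 2 fold that of control wells; inactive = change under 2 fold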;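 note: initial absorbance extrapolated from kinetic A340 decline of NADH oxidation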
Active calls of the source: *; i = inactive; · = no result given; + = active, no number. The list is not random: actives were taken first. Their share in the collection is about 6.3%.

SMILES	NADH coupling	MK inhibit	DPM-DC inhibit	Autofluor 339	PMK inhibit	Abs 340nm
N#Cc1nc(-c2ccc(OCc3ccccc3Cl)cc2)oc1NCCCn1ccnc1	1%	2	i	2.3*	0	1.1
Cc1cc(NCCN2CCOCC2)n2c(nc3ccccc32)c1C#N	11%	15	·	3.7*	7	1.1
CCN(CC)CCCNC(=O)c1cc2c(-c3ccc(Cl)cc3)nn(C)c2s1	2%	2	·	2.1*	1	1.1
CCCCn1c(-c2ccccc2)nc2c(=O)n(C)c(=O)[nH]c21	5%	2	·	3.7*	7	1
N#Cc1nc(COc2ccc(F)cc2)oc1N1CCCC1	6%	7	i	1.1	10	0.98
CCOC(=O)c1ccc(NC(=O)CSc2nc(C)cc(=O)[nH]2)cc1	16%	14	i	1.1	26*	0.99
CCN1C=C(C(=O)OC)C(c2cccc(C)c2)C(C(=O)OC)=C1	2%	3	·	2.2*	0	1.1
COc1cc(-c2nnc(SCC(=O)c3ccccc3)o2)cc(OC)c1OC	5%	0	i	1.1	14	1
CCOc1ccc(-c2nc(C#N)c(N3CCOCC3)o2)cc1	7%	12	·	2.2*	2	1.1
O=C(c1cccn2c(=O)c3ccccc3nc12)N1CCN(c2ccccn2)CC1	5%	3	i	1.8	13	1.1
COCCn1c(N)c(C(=O)NCC2CCCO2)c2nc3ccccc3nc21 (configuration not stated)	7%	11	·	2.4*	3	1.1
COc1ccc(NC(=O)c2ccco2)cc1NC(=O)c1cc2ccccc2o1	7%	2	i	1.2	16	1.1
O=C(CN1CCN(c2ccccc2F)CC1)c1ccc2cc[nH]c2c1	2%	1	·	2.1*	2	1.1
CCCNC(=O)N1CCN(c2nc(C(C)C)c3c(c2C#N)CC(C)(C)OC3)CC1	9%	4	i	1.8	5	1
N#Cc1nc(-c2ccco2)oc1N1CCN(c2ccccc2)CC1	11%	16	i	1.3	16	1
COc1cccc(OC)c1OCC(O)CN1CCN(c2ccccc2)CC1 (configuration not stated)	15%	16	i	1.1	28*	0.97
O=C(c1cnn2c(C(F)(F)F)cc(-c3ccccc3)nc12)N1CCOCC1	10%	6	i	1.3	11	1.1
O=C(NC1CCCCC1)c1cc2nc(-c3ccco3)cc(C(F)(F)F)n2n1	4%	15	·	2.9*	2	1
COc1ccc(CCCNC(=O)CC#N)cc1OC	5%	3	i	1.1	5	1
Nc1nc(-c2ccco2)c(-c2ccco2)s1	6%	1	i	1.1	16	1.1
C/C(N)=C(/C#N)C(=O)CSc1nnnn1-c1ccc(C)cc1C	4%	4	i	1.1	7	1
Cc1cccc(C)c1N1CCN(S(=O)(=O)c2ccc(F)cc2)CC1	5%	5	i	1.1	10	1.1
C[C@@H]1C[C@H](O)c2cc(Cl)ccc2N1	4%	9	i	1	13	0.99
Cc1cc2oc(=O)c3c(c2cc1OC(=O)c1ccco1)CCCC3	3%	5	i	1.2	3	1
CCCN(CCC)CCNC(=O)C(NS(=O)(=O)c1ccc2c(c1)CCC(=O)N2)c1ccccc1 (configuration not stated)	3%	3	i	1	12	1
SMILES	NADH coupling	MK inhibit	DPM-DC inhibit	Autofluor 339	PMK inhibit	Abs 340nm
Cc1ccc(CNC(=O)c2ccccc2NS(C)(=O)=O)cc1	10%	13	·	4*	7	1
O=C(COC(=O)c1cc(-c2ccco2)nc2ccccc12)NCc1ccc2c(c1)OCO2	2%	9	·	2.1*	0	1
O=C1Nc2cc3c(cc2Sc2ccccc21)OCCO3	4%	0	i	1.1	12	1
Cc1cc(C)c2c(n1)nn1c(NCCN3CCOCC3)cc(C)nc21	5%	5	·	3.8*	5	1
COc1ccc2cc(CN(CC3COCCO3)S(=O)(=O)c3ccccc3)c(=O)[nH]c2c1 (configuration not stated)	7%	11	i	1.6	11	1.1
CC(=O)NCCn1c(SCc2cc(=O)n3cc(Cl)ccc3n2)nc2ccccc2c1=O	18%	7	+	2.1*	13	1.1
COc1ccc(-c2nnc3sc(-c4c(OC)cccc4OC)nn23)cc1	3%	2	i	1	12	0.99
C=CCn1cc(C(=O)NCCCOC)c(=O)c2cc(S(=O)(=O)N(CC)CC)ccc21	4%	4	i	1.2	9	1
Cn1c(SCc2nc(-c3ccc(Cl)cc3)no2)nnc1-c1ccco1	1%	3	i	1.1	0	1

From PubChem BioAssay
